# Screens as filed in PubChem.
# POLI inh – inhibitors of human DNA polymerase iota | actives 1% (n = 390,000) | AID 588590 | Potency, µM (doses to about 115 µM), without a hit: top-dose activity, negative = inhibition, actives largely listed as inhibitors | Pol iota fluorescent replication assay, 10 min
#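 Fluorescent replication assay read twice, at 0 min and 10 min after adding 50 nM (final) substrate. Enzyme (10 nM) and compounds were first incubated 15 min at room temperature; enzyme-free buffer wells were negative controls.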
# GLS inhibitor – inhibitors of human glutaminase (GLS) | Potency, µM (series often up to 45.5 µM), for the others: top-dose activity change, negative = inhibition, most hits filed as inhibitors | GLS enzymatic activity, qHTS titration | O94925 | actives 0.21% (n = 410,000); also: % is scaled to controls: 0 for no effect and ±100 for the full control effect
#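 Coupled fluorescence readout: glutamate oxidase/HRP/Amplex Red detect glutamate formed by hKGA from L-glutamine (1 mM solution added). Buffer 45 mM KH2PO4 pH 8.2, 0.02% Tween-20; reads at t0 and 30 min RT.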
# POLH inh – inhibitors of human DNA polymerase eta | Q9Y253 | actives 1.2% (n = 390,000) | recombinant Pol eta, fluorescent DNA replication assay | Potency, µM (top dose mostly 114 µM), without a hit: at the top dose activity change, negative = inhibition, usual class: inhibitors; also: % is scaled to controls: 0 for no effect and ±100 for the full control effect
# Target sequence (Q9Y253 whole entry, looked up): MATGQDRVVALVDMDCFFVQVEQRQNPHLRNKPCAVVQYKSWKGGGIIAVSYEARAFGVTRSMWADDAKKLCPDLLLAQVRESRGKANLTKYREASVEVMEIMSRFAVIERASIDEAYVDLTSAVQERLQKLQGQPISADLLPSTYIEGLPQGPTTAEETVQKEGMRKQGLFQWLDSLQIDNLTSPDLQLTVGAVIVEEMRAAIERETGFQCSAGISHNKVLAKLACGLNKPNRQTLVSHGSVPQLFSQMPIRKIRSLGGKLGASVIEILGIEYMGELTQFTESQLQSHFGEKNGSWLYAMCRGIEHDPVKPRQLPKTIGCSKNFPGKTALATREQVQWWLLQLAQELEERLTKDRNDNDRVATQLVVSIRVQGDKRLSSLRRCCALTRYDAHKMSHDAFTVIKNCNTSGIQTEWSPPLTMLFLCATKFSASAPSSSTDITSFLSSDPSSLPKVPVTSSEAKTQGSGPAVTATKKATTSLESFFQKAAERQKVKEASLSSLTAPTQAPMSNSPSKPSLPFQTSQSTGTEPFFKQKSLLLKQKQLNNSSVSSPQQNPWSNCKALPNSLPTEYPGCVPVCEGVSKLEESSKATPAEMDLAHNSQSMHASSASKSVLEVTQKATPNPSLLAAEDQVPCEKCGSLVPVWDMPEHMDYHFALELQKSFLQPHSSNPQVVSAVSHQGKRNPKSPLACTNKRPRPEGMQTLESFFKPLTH
#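 Pol eta (10 nM) was preincubated with compounds for 15 min at room temperature, after which fluorescent replication substrate (50 nM final) was added to start the reaction. Fluorescence was read kinetically at 0 and 10 min.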
# KAT2A inh – inhibitors of human GCN5L2 histone acetyltransferase | GCN5L2 HAT assay, ThioGlo1 CoA-SH fluorescence | Q92830 | AID 504327 | actives 0.21% (n = 390,000) | Potency, µM (top dose mostly 58.9 µM), for inactives: at the top dose activity change, negative = inhibition, actives largely listed as inhibitors; also: % is scaled to controls: 0 for no effect and ±100 for the full control effect
#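 GCN5L2 (20 nM) in 50mM HEPES pH 7.5, 0.1mM EDTA, 0.01% Tween-20 preincubated 15 min with compounds at room temperature. Reaction started with H3(1-25) 75uM, acetyl-CoA 70uM, ThioGlo1 50uM; CoA-thiol fluorescence (Ex340/Em540) read at 0 and 20 min.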
# Pol beta inh – blocks human DNA polymerase beta activity; actives 1.3% (n = 340,000); Potency, µM (highest dose often 114 µM), inactives show at the top dose activity change, negative = inhibition, usual class: inhibitors; Pol beta primer extension/strand displacement, fluorescence kinetic; AID 485314; P06746; also: % is scaled to controls: 0 for no effect and ±100 for the full control effect
#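 Enzyme-only controls used 10 nM Pol beta; buffer lacking enzyme served as negative control. Compound preincubated 15 min, then 50 nM substrate added; 0 and 10 min reads at room temperature.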
# Pol kappa inh – inhibitors of human DNA polymerase kappa | purified Pol kappa, fluorescent DNA synthesis assay, 10 min | Q9UBT6 | actives 0.53% (n = 400,000) | Potency, µM (doses to about 107 µM), for inactives: at the highest dose activity, negative = inhibition, usual class: inhibitors | AID 588579; also: % is scaled to controls: 0 for no effect and ±100 for the full control effect
#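 10 nM Pol kappa preincubated 15 min at room temperature with compounds, then reaction started with substrate at 50 nM final. Fluorescence read kinetically at 0 and 10 min; buffer-only wells served as negative control.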
# PGK validate – blocks T. brucei phosphoglycerate kinase; AID 686980; Potency, µM (top dose mostly 57.5 µM), without a hit: top-dose activity change, negative = inhibition, actives largely listed as inhibitors; shares compounds with Pol kappa inh; TbPGK coupled GAPDH assay, Kinase-Glo luminescence; actives 79% (n = 500); also: % is scaled to controls: 0 for no effect and ±100 for the full control effect; nearly all actives have a fitted effect of over 65% in size
# POLI cherry-pick – Inhibitors of human DNA polymerase iota, confirmation; shares compounds with Pol kappa inh; Pol iota primer extension, TAMRA/BHQ fluorescence; Potency, µM, hits mostly inhibitors; actives 77% (n = 1,500)
# * = called active by the depositor; u = inconclusive; x = not tested or not shown; ! = repeats disagree; [ ] = another dose, or the depositor's remark. An excerpt weighted towards active compounds, which were near 2.4% of everything screened. Calls follow the shape of the dose curve; as a rule, active = well fitted curve in the direction sought with a large enough effect; inconclusive = small, poorly fitted or top-dose-only effect, or another doubt; inactive = no such curve, though single readings can be large; an effect the other way counts as inactive or inconclusive. Potency is read from the fitted curve at half-maximal effect.
SMILES,POLI inh,GLS inhibitor,POLH inh,KAT2A inh,Pol beta inh,Pol kappa inh,POLI cherry-pick,others
CCOc1ccc(-c2ccc(SC)nn2)cc1,133%,3%,-16%,-4%,13%,-7%,x,PGK validate=8.2µM*
O=Cc1ccc(N2CCOCC2)cc1,33%,x,x,x,x,-2%,x,
O=C(O)C1Nc2c(O)cccc2C2C=CCC12 (stereo not given),u,13µM*,1.3µM*,-2%,1.6µM*,10µM*,x,PGK validate=3.3µM*
CCCn1c2ccccc2c2cnn(CC(=O)NCCc3ccc(S(N)(=O)=O)cc3)c(=O)c21,-10%,2%,3%,-9%,u,-6%,x,
NCCCC[C@H](NC(=O)[C@H](CCCN=C(N)N)NC(=O)[C@H](CO)NC(=O)[C@H](CCCN=C(N)N)NC(=O)[C@@H](N)Cc1ccc(O)cc1)C(=O)N[C@@H](Cc1ccc(O)cc1)C(=O)N[C@@H](CO)C(=O)N[C@@H](CO)C(=O)N[C@@H](Cc1c[nH]c2ccccc12)C(=O)N[C@@H](Cc1ccc(O)cc1)C(=O)O,x,x,x,-25%,x,6%[60.1 µM],x,
CNCc1ccccc1Sc1ccc(O)c(O)c1,28µM*,1%,-6%,-5%,u,79µM*,75*,
COc1ccc(Cn2c(-c3ccccc3)nc3c(c(=O)c4ccccc4n3C)c2=O)cc1,5%,1%,u,14%,-1%,-1%,42*,
CC(C(=O)Nc1ccc(C(=O)O)c(O)c1)N1C(=O)/C(=C\c2ccco2)SC1=S (stereo not given),u,18µM*,3.2µM*,u,u,0%,x,PGK validate=23µM*
CC(C)c1ccc(NC(=O)CCS(=O)(=O)c2ccc(Br)s2)cc1,-13%,-2%,-11%,-2%,-28%,-28%,x,
COc1ccc(C2/C=C\CN(CC(C)C)C(C)C(=O)N2Cc2ccc(F)cc2)cc1 (stereo not given),8%,x,x,x,x,-7%,x,
CN(C)c1ccc(C2CCc3ccccc3N2C(=O)c2ccccc2)cc1 (stereo not given),55%,x,x,x,x,-6%,x,
Cc1cccc(NC(=O)CSc2nc(C3CC3)nc3ccccc23)c1,22µM*,10%,40µM*,-10%,22µM*,-6%,67*,
O=C(COC(=O)c1n[nH]c2ccccc12)NC(=O)NC1CCCC1,-2%,0%,4%,-5%,15%,-1%,x,
Cc1noc2ncnc(N3CCN(c4ccccc4F)CC3)c12,-11%,-4%,3%,4%,4%,-6%,x,
CCN1CCN(Cc2ccc(NC(=O)c3ccc(C)c(NC(=O)N4CCNC4=O)c3)cc2C(F)(F)F)CC1,u,5%,u,-3%,25%,-2%,x,PGK validate=26µM*
CC(=O)Oc1ccc(-c2nc(-c3ccccc3)no2)cc1,8%,x,x,x,x,-10%,x,
Cc1ccc(Cc2nc3ccccc3nc2SCC(=O)NCc2ccc(F)cc2)cc1,32%,-2%,-16%,-14%,7%,-9%[60.1 µM],x,
NC(=S)N/N=C/c1cccc(O)c1O,79µM*,54%,-8%,-6%,-2%,u,67*,
C=C(C)C(=O)OCCCCCCOc1ccc(C(=O)O)cc1,14µM*,u,35µM*,1%,71µM*,25µM*,x,PGK validate=9.2µM*
C[C@@H]1CC2[C@@H]3C[C@H](F)C4=CC(=O)C(Cl)=C[C@]4(C)[C@@]3(F)[C@H](O)C[C@]2(C)[C@@]1(O)C(=O)CO (stereo not given in full),x,7%,x,-7%,x,7%[19.4 µM],x,
N#Cc1c(-c2ccccc2)c(C#N)c2nc3ccccc3n2c1N,16µM*,12%,-6%,-12%,-8%,-35%,u,
COc1c(O)c(=O)n2c3ccccc3c3ccnc1c32,u,u,-26%,-3%,x,-14%,4.7*,
Cc1ccc(-n2nnnc2SCc2nc3sc(C)c(C)c3c(=O)[nH]2)cc1,22%,-6%,3%,-3%,6%,-1%,x,
O=c1c(Cl)c(O)c2cccc3c4ccccc4n1c23,1%,u,u,-14%,u,-5%,x,
COc1cc(/C=N/N=C2/C(=O)Nc3ccccc32)ccc1O,25%,0%,u,-4%,10%,-18%,x,
SMILES,POLI inh,GLS inhibitor,POLH inh,KAT2A inh,Pol beta inh,Pol kappa inh,POLI cherry-pick,others
Cc1ccc(NC(=O)C2CCN(c3nc(-c4ccc(C(C)C)cc4)no3)CC2)c(Cl)c1,26%,-1%,-13%,-13%,-2%,-9%[60.1 µM],x,
CC(C)C(C(=O)O)N1C(=O)/C(=C/C=C/c2ccco2)SC1=S (stereo not given),1.1µM*,u,0.79µM*,u,1.6µM*,3.2µM*,x,PGK validate=2.6µM*
COc1ccc(-n2nc(C(=O)Nc3ccc(OC)c(OC)c3)c3c4ccccc4n(C)c3c2=O)cc1,u,-4%,u,-4%,-22%,-10%,4.7*,
O=C(N/N=C/c1ccc(O)c(Br)c1)c1cc2c(ccc3ccccc32)o1,1%,-5%,6%,-3%,0%,-15%,x,
O=C(O)c1ccc(NC(=O)c2cc3c([nH]c2=O)CCCC3=O)cc1,-30%,x,x,x,x,-15%,x,
COc1ccc(NC(=O)c2ccco2)cc1NC(=O)c1cc(OC)c(OC)c(OC)c1,14%,2%,-15%,-1%,1%,4%,x,
COc1ccc(NC(=O)c2c(-c3ccc(C)cc3)nnc3ccccc23)c(OC)c1,6%,4%,2%,13%,-3%,2%,x,
CCS(=O)(=O)Nc1cc2c3c(c1)CCC(=O)N3CCC2,8%,12%,4%,-5%,21%,3%,x,
Cc1ccc(S(=O)(=O)N2CCN(c3nc(-n4cncn4)nc4ccccc34)CC2)cc1,u,x,x,x,x,-21%,x,
O=C(Cc1cccs1)Nc1ccc(Cl)cc1,u,11%,-8%,1%,0%,-1%,x,
O=C(N/N=C/C=C\c1ccccc1[N+](=O)[O-])c1cc(-c2ccc3ccccc3c2)n[nH]1,u,-3%,u,-25%,18µM*,-30%,38*,
O=C(Nc1ccc(C(=O)N2CCN(c3ccc(F)cc3)CC2)cc1)C1=CSCCO1,-20%,8%,-7%,-2%,8%,1%,x,
CCOC(=O)C1=C(O)/C(=C/c2ccccn2)SC1=Nc1ccc(Cl)cc1,3%,-1%,-5%,-11%,27%,-2%,x,
COc1ccc(N=C2SC(C(N)=O)CC(=O)N2Cc2ccc3c(c2)OCO3)cc1 (stereo not given),40µM*,-19%,28µM*,2%,u,89µM*,x,PGK validate=-21%
C[C@H]1[C@H](C)CC[C@]2(C=O)CC[C@]3(C)C(=CC[C@@H]4[C@@]5(C)C[C@@H](O)[C@H](O)[C@@](C)(CO)[C@@H]5CC[C@]43C)[C@H]12,x,x,x,7%,x,4%[60.1 µM],x,
